In publication PMC5700166:

Assays:
[1] = target: T1, GST-Nv-NF-kB (Ser allele) (Nematostella vectensis, UniProt A7UNT2 2-411); assay: protein-binding microarray (PBM); PBM: ~300 nM protein, 6 mM HEPES pH 7.8, 80 mM KCl, 0.5 mM EDTA, 0.5 mM EGTA, 6% glycerol, 35 ng/ul poly-dIdC, 1% milk, 1 h, room temperature; Ap Aiptasia and Nv Nematostella (sea anemones) / Co Capsaspora / Aq Amphimedon (sponge) / Dm Drosophila / Hu human; RHD is the Rel homology domain; high values mean tight binding; details: dsDNA, one strand shown
T1 sequence: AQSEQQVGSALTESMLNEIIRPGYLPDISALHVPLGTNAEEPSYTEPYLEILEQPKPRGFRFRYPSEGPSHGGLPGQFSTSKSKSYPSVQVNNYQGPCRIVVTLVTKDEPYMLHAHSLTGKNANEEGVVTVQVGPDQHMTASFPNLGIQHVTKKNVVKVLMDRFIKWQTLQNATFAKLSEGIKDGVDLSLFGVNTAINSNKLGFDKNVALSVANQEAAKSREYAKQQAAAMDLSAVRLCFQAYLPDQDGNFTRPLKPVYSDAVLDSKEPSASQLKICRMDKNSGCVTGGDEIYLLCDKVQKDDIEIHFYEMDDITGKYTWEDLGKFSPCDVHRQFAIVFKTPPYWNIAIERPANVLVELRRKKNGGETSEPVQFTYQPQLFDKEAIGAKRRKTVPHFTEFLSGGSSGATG

GST-Hu-p50 = GST-Hu-p50 (Homo sapiens, UniProt P19838 7-356); assay: as above; details: dsDNA, one strand shown
Chain of GST-Hu-p50 (P19838 7-356): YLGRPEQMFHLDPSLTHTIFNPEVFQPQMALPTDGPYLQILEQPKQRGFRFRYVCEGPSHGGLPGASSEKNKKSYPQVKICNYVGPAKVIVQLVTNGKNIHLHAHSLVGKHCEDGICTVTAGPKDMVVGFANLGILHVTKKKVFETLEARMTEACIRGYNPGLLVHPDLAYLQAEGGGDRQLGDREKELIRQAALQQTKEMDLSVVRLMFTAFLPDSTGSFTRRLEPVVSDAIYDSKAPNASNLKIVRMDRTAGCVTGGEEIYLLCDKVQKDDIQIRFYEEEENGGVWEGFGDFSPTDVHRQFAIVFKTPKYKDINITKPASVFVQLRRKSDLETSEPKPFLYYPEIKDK

## CCGATTAACATCACGTGTTTCCCTGATGTTAATCGGGTCTTGATTCGCTTGACGCTGCTG
[1]
  binding signal: 3.33 z-score
GST-Hu-p50
  binding signal: 1.11 z-score

## CCGATTAACATCAGGACTTCCCATGATGTTAATCGGGTCTTGATTCGCTTGACGCTGCTG
[1]
  binding signal: 1.03 z-score
GST-Hu-p50
  binding signal: 1.76 z-score

## CCGATTAACATCAAGTGTTTCCCTGATGTTAATCGGGTCTTGATTCGCTTGACGCTGCTG
[1]
  binding signal: 3.36 z-score
GST-Hu-p50
  binding signal: 1.3 z-score

## CCGATTAACATCAAGGAATTTCCTGATGTTAATCGGGTCTTGATTCGCTTGACGCTGCTG
[1]
  binding signal: 1.22 z-score
GST-Hu-p50
  binding signal: 1.48 z-score

## CCGATTAACATCAGATTTCTCCCTGATGTTAATCGGGTCTTGATTCGCTTGACGCTGCTG
[1]
  binding signal: 3.47 z-score
GST-Hu-p50
  binding signal: 1.72 z-score

## CCGATTAACATCACAAACTTCCCTGATGTTAATCGGGTCTTGATTCGCTTGACGCTGCTG
[1]
  binding signal: 4.44 z-score
GST-Hu-p50
  binding signal: 2.88 z-score

## CCGATTAACATCAGGACACTCCCTGATGTTAATCGGGTCTTGATTCGCTTGACGCTGCTG
[1]
  binding signal: 1.43 z-score
GST-Hu-p50
  binding signal: 1.94 z-score

## CCGATTAACATCAGTCCCGCACTTGATGTTAATCGGGTCTTGATTCGCTTGACGCTGCTG
[1]
  binding signal: 1.03 z-score
GST-Hu-p50
  binding signal: 1.18 z-score

## CCGATTAACATCAGGGATTTCTATGATGTTAATCGGGTCTTGATTCGCTTGACGCTGCTG
[1]
  binding signal: 3.11 z-score
GST-Hu-p50
  binding signal: 3.37 z-score

## CCGATTAACATCAGGGGAGTATATGATGTTAATCGGGTCTTGATTCGCTTGACGCTGCTG
[1]
  binding signal: 4.21 z-score
GST-Hu-p50
  binding signal: 3.33 z-score

## CCGATTAACATCAGGGGCACCCCTGATGTTAATCGGGTCTTGATTCGCTTGACGCTGCTG
[1]
  binding signal: 2.72 z-score
GST-Hu-p50
  binding signal: 3.94 z-score

## CCGATTAACATCAGGTTTTTCCATGATGTTAATCGGGTCTTGATTCGCTTGACGCTGCTG
[1]
  binding signal: 1.02 z-score
GST-Hu-p50
  binding signal: 1.41 z-score

## CCGATTAACATCACGGGACCCCCTGATGTTAATCGGGTCTTGATTCGCTTGACGCTGCTG
[1]
  binding signal: 3.8 z-score
GST-Hu-p50
  binding signal: 3.54 z-score

## CCGATTAACATCACACCCCCCCCTGATGTTAATCGGGTCTTGATTCGCTTGACGCTGCTG
[1]
  binding signal: 3.66 z-score
GST-Hu-p50
  binding signal: 3.76 z-score
